Here are results for 16 compounds from PubChem BioAssay (EPA / NIEHS).

The target in assay [1] is Serine/threonine-protein phosphatase PP1-alpha catalytic subunit (Homo sapiens) (UniProt P62136). Briefly: NVS_ENZ_hPPP1CA: NovaScreen (NVS) Enzymatic Assay for human Protein Phosphatase 1 Aatalytic subunit Alpha (PPP1CA) (AID 2283200). A digest of the protocol:
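Recombinant enzyme activity read by fluorescence with electrophoretic mobility shift separating substrate from product, 1.33 h after dosing; loss of signal vs DMSO baseline. Primary screen in duplicate at 25 uM; actives retested in concentration-response up to 50 uM.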

For assay [2], the target named is human Rho Associated Coiled-coil Containing Protein Kinase 1 (ROCK1), ROCK1 (gene 6093) (UniProt Q13464). As to the kind of experiment: NVS_ENZ_hROCK1: NovaScreen (NVS) Enzymatic Assay for human Rho Associated Coiled-coil Containing Protein Kinase 1 (ROCK1) (AID 2283214). The procedure, abridged:
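Cell-free recombinant human ROCK1 activity assay; fluorescent substrate and product separated by electrophoretic mobility shift, read 1 h after dosing. Screened in duplicate at 25 uM; loss of signal versus DMSO baseline scored as inhibition.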

Assay [3] has as its target human Sirtuin 3 (SIRT3), SIRT3 (gene 23410) (UniProt Q9NTG7). Briefly: NVS_ENZ_hSIRT3: NovaScreen (NVS) Enzymatic Assay for human Sirtuin 3 (SIRT3) (AID 2283222). The procedure, abridged:
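Cell-free enzyme assay with recombinant protein and fluorescent substrate, product separated by electrophoretic mobility shift; read 1 hour after dosing. Screened in duplicate at 25 uM, then singleton concentration-response up to 50 uM; loss of signal versus DMSO.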

Assay [4] concerns the target human Protein Tyrosine Phosphatase Non-receptor Type 1 (PTPN1), PTPN1 (gene 5770) (UniProt P18031). Briefly: NVS_ENZ_hPTPN1: NovaScreen (NVS) Enzymatic Assay for human Protein Tyrosine Phosphatase Non-receptor Type 1 (PTPN1) (AID 2283201). The procedure, abridged:
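Cell-free fluorogenic-substrate activity assay on recombinant enzyme, read 1.33 h after dosing by fluorescence and electrophoretic mobility shift; loss of signal vs DMSO baseline. Primary screen in duplicate at 25 uM, hits then run in concentration-response up to 50 uM.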

Assay [5] deals with Tyrosine-protein phosphatase non-receptor type 11 (Homo sapiens) (UniProt Q06124). Briefly: NVS_ENZ_hPTPN11: NovaScreen (NVS) Enzymatic Assay for human Protein Tyrosine Phosphatase Non-receptor Type 11 (PTPN11) (AID 2283202). A digest of the protocol: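 Recombinant human PTPN11 activity on a fluorescent substrate, with substrate/product separated by electrophoretic mobility shift; read 0.5 h after dosing, loss of signal vs DMSO. Duplicate 25 uM screen, then concentration-response up to 50 uM.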

Assay [6] addresses Tyrosine-protein phosphatase non-receptor type 13 (Homo sapiens) (UniProt Q12923). As to the kind of experiment: NVS_ENZ_hPTPN13: NovaScreen (NVS) Enzymatic Assay for human Protein Tyrosine Phosphatase Non-receptor Type 13 (PTPN13) (AID 2283205). The procedure, abridged:
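Cell-free assay of recombinant human PTPN13 with a fluorescent substrate, product separated by electrophoretic mobility shift and read 0.5 h after dosing. Primary screen at 25 uM in duplicate, then concentration-response up to 50 uM. Loss of signal fitted against DMSO.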

Assay [7] addresses Tyrosine-protein phosphatase non-receptor type 14 (Homo sapiens) (UniProt Q15678). Briefly: NVS_ENZ_hPTPN14: NovaScreen (NVS) Enzymatic Assay for human Protein Tyrosine Phosphatase Non-receptor Type 14 (PTPN14) (AID 2283206). The procedure, abridged:
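Cell-free recombinant human PTPN14 with fluorescent substrate, read 0.5 h after dosing by fluorescence and electrophoretic mobility shift separating substrate from product. Primary screen at 25 uM in duplicate; hits run to 50 uM maximum; loss of signal versus DMSO.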

In assay [8] the target is human Protein Tyrosine Phosphatase Receptor Type B (PTPRB), PTPRB (gene 5787) (UniProt P23467). As to the kind of experiment: NVS_ENZ_hPTPRB: NovaScreen (NVS) Enzymatic Assay for human Protein Tyrosine Phosphatase Receptor Type B (PTPRB) (AID 2283211). The procedure, abridged: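 Recombinant human PTPRB with a fluorescent substrate, product separated by electrophoretic mobility shift; read 1 h after dosing. Primary screen in duplicate at 25 uM; actives then retested in concentration series; loss of signal versus DMSO.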

For assay [9], the target named is human Protein Tyrosine Phosphatase Receptor Type M (PTPRM), PTPRM (gene 5797) (UniProt P28827). As to the kind of experiment: NVS_ENZ_hPTPRM: NovaScreen (NVS) Enzymatic Assay for human Protein Tyrosine Phosphatase Receptor Type M (PTPRM) (AID 2283215). The procedure, abridged: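 Cell-free recombinant PTPRM with fluorogenic substrate; product separated from substrate by electrophoretic mobility shift and read by fluorescence, 1.33 h after dosing. Primary screen single concentration (25 uM) in duplicate; actives retested in concentration series; loss of signal versus DMSO.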

Assay [10] concerns the target human Protein Tyrosine Phosphatase Non-receptor Type 4 (PTPN4), PTPN4 (gene 5775) (UniProt P29074). Briefly: NVS_ENZ_hPTPN4: NovaScreen (NVS) Enzymatic Assay for human Protein Tyrosine Phosphatase Non-receptor Type 4 (PTPN4) (AID 2283208). A digest of the protocol: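 Cell-free assay of PTPN4 expressed in Sf9 cells, using a fluorescent substrate with product separated by mobility shift; read 1.33 h after dosing. Single-point screen at 25 uM, then concentration-response up to 50 uM. Loss of signal relative to DMSO.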

The target of assay [11] is human Sirtuin 2 (SIRT2), SIRT2 (gene 22933) (UniProt Q8IXJ6). Briefly: NVS_ENZ_hSIRT2: NovaScreen (NVS) Enzymatic Assay for human Sirtuin 2 (SIRT2) (AID 2283217). A digest of the protocol: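 Cell-free recombinant human SIRT2, fluorescent substrate with product separated by electrophoretic mobility shift, 1 hr. Screened in duplicate at 25 uM; hits rerun singly in concentration-response up to 50 uM, relative to DMSO.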

The target of assay [12] is human Sirtuin 1 (SIRT1), SIRT1 (gene 23411) (UniProt Q96EB6). As to the kind of experiment: NVS_ENZ_hSIRT1: NovaScreen (NVS) Enzymatic Assay for human Sirtuin 1 (SIRT1) (AID 2283219). The procedure, abridged:
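Cell-free recombinant SIRT1 with a fluorescent substrate; substrate and product separated by electrophoretic mobility shift and read by fluorescence intensity, 1 h after dosing. Primary screen at 25 uM in duplicate; hits re-run in concentration-response up to 50 uM, relative to DMSO.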

Assay [13] has as its target human Raf-1 Proto-Oncogene, serine/threonine Kinase (RAF1), RAF1 (gene 5894) (UniProt P04049). As to the kind of experiment: NVS_ENZ_hRAF1: NovaScreen (NVS) Enzymatic Assay for human Raf-1 Proto-Oncogene, serine/threonine Kinase (RAF1) (AID 2283216). The procedure, abridged: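 Cell-free recombinant kinase with specific fluorescent substrate, product separated by electrophoretic mobility shift; read 1 h after dosing. Primary screen at 25 uM in duplicate; hits then run in concentration-response up to 50 uM, fitted as loss of signal versus DMSO.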

For assay [14], the target named is human Protein Tyrosine Phosphatase Non-receptor Type 9 (PTPN9), PTPN9 (gene 5780) (UniProt P43378). As to the kind of experiment: NVS_ENZ_hPTPN9: NovaScreen (NVS) Enzymatic Assay for human Protein Tyrosine Phosphatase Non-receptor Type 9 (PTPN9) (AID 2283209). The procedure, abridged:
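Sf9-expressed enzyme in a cell-free assay, fluorescence read 1.33 h after dosing with mobility-shift separation of substrate and product. Tested at 25 uM in duplicate, then up to 50 uM; signal loss versus DMSO.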

In assay [15] the target is human Protein Tyrosine Phosphatase Receptor Type F (PTPRF), PTPRF (gene 5792) (UniProt P10586). As to the kind of experiment: NVS_ENZ_hPTPRF: NovaScreen (NVS) Enzymatic Assay for human Protein Tyrosine Phosphatase Receptor Type F (PTPRF) (AID 2283213). The procedure, abridged: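 Cell-free fluorescence enzyme assay with recombinant protein and substrate; product separated by electrophoretic mobility shift. Read 1 h after dosing, single 25 uM duplicate screen, then concentration-response up to 50 uM; loss of signal vs DMSO.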

The target in assay [16] is human Phosphatase and Tensin Homolog (PTEN), PTEN (gene 5728) (UniProt P60484). Briefly: NVS_ENZ_hPTEN: NovaScreen (NVS) Enzymatic Assay for human Phosphatase and Tensin Homolog (PTEN) (AID 2283203). A digest of the protocol: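 Cell-free recombinant human PTEN with fluorescent substrate; product separated by electrophoretic mobility shift and read by fluorescence 1 h after dosing. Primary screen in duplicate at 25 uM, actives followed in concentration series versus DMSO.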

Assay [17] concerns the target human SRC Proto-Oncogene, Non-receptor Tyrosine Kinase (SRC), SRC (gene 6714) (UniProt P12931). Briefly: NVS_ENZ_hSRC: NovaScreen (NVS) Enzymatic Assay for human SRC Proto-Oncogene, Non-receptor Tyrosine Kinase (SRC) (AID 2283223). A digest of the protocol:
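Cell-free kinase activity assay with fluorescent substrate, product separated by electrophoretic mobility shift, read 1 h after dosing. Duplicate single point at 25 uM, then concentration-response up to 50 uM; loss of signal versus DMSO.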

Values joined by “and” are separate entries in the source; they are usually repeats but may differ in a detail not shown here. Equal entries are not always repeated. Records with an inconclusive call do not appear. Active and inactive are the calls of the source. The calls were made as follows: active = hit-call score of the fitted dose curve at least 0.9, where 1 is the maximum; inconclusive = response in the unintended direction; inactive = score below 0.9.

Sequence of human Sirtuin 2 (SIRT2), SIRT2 (gene 22933) (Q8IXJ6 whole entry, looked up): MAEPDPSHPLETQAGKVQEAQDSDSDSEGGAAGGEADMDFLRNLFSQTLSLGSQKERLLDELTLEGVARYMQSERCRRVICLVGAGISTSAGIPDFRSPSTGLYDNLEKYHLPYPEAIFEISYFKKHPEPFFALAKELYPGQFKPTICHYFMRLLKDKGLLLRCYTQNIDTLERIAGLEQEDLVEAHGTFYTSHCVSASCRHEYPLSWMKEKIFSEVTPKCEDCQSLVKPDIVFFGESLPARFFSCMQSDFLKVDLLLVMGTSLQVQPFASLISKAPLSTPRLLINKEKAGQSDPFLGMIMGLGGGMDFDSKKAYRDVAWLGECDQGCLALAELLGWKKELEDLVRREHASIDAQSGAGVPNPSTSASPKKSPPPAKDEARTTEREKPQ
Sequence of Tyrosine-protein phosphatase non-receptor type 14 (Homo sapiens) (Q15678 whole entry, looked up): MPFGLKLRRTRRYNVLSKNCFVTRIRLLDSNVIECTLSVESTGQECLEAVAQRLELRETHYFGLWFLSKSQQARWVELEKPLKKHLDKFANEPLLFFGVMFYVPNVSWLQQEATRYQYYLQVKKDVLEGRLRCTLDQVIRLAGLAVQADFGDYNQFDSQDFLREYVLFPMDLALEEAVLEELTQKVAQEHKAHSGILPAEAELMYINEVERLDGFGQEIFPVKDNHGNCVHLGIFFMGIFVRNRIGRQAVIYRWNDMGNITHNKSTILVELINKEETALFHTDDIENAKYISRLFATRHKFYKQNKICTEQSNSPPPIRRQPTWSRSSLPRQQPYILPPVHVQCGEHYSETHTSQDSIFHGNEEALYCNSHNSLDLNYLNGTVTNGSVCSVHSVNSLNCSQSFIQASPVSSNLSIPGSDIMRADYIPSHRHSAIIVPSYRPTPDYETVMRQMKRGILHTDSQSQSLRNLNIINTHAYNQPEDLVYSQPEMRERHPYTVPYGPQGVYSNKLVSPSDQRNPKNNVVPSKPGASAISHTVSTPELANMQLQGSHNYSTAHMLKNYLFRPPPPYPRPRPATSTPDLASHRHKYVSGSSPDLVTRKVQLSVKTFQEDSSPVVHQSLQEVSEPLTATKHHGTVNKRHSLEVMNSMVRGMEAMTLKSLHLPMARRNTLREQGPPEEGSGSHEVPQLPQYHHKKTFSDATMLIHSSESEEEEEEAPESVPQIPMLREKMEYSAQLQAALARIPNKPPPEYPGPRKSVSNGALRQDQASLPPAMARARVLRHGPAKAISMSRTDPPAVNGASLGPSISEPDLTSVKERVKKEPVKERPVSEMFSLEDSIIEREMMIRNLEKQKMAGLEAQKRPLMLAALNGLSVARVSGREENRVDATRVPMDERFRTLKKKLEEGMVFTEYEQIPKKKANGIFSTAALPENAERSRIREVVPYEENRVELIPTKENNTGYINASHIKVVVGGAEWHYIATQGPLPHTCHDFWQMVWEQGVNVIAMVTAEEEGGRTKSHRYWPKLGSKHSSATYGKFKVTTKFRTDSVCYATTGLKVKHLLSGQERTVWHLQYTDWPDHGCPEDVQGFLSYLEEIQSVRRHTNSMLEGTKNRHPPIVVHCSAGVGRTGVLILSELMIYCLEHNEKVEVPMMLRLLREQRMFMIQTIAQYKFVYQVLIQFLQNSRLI
Sequence of human Protein Tyrosine Phosphatase Non-receptor Type 4 (PTPN4), PTPN4 (gene 5775) (P29074 whole entry, looked up): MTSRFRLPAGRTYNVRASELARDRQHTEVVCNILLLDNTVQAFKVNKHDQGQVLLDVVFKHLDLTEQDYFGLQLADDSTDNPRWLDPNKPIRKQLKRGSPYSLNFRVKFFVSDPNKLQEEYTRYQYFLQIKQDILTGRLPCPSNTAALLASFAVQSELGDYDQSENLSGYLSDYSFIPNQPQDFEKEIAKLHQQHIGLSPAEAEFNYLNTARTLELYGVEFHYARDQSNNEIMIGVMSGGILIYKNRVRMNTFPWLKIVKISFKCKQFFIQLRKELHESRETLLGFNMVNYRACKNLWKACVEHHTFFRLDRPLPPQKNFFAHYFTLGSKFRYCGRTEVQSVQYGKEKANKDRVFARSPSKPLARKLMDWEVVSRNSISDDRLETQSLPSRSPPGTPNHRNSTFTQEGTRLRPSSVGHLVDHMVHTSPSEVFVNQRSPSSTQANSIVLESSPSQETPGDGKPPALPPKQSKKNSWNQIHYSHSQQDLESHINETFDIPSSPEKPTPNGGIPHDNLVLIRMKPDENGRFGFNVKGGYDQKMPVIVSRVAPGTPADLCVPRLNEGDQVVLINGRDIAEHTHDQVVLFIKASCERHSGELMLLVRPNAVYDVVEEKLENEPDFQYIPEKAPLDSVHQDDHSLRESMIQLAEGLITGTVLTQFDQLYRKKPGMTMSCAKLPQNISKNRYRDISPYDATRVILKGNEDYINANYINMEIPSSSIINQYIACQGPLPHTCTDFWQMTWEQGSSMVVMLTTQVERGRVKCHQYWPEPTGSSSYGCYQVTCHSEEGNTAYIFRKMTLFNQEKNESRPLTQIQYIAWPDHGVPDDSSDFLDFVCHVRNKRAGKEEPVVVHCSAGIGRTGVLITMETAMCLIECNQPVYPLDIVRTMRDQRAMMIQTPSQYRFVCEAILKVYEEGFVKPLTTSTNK
Sequence of human Sirtuin 3 (SIRT3), SIRT3 (gene 23410) (Q9NTG7 whole entry, looked up): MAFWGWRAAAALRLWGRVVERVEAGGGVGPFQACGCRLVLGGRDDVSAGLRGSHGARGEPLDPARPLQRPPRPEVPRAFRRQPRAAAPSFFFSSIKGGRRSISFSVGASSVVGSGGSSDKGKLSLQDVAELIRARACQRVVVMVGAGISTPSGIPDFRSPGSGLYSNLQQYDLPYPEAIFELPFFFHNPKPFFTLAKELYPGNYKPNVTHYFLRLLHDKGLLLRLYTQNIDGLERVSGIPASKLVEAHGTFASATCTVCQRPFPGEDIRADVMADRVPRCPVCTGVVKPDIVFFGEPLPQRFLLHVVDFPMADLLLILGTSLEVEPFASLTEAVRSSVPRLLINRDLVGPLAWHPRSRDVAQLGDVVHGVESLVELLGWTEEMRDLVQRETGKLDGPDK
Sequence of Serine/threonine-protein phosphatase PP1-alpha catalytic subunit (Homo sapiens) (P62136 whole entry, looked up): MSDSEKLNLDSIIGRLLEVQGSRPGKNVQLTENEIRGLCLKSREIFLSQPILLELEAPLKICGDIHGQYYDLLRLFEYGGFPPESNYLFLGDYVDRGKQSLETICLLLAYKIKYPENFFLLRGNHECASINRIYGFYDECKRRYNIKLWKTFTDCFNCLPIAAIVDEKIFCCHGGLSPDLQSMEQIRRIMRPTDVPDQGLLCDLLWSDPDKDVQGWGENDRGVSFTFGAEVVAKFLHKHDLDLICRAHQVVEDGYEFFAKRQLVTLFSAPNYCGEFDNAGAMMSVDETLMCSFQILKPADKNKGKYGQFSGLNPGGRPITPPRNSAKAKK
Sequence of human Sirtuin 1 (SIRT1), SIRT1 (gene 23411) (Q96EB6 whole entry, looked up): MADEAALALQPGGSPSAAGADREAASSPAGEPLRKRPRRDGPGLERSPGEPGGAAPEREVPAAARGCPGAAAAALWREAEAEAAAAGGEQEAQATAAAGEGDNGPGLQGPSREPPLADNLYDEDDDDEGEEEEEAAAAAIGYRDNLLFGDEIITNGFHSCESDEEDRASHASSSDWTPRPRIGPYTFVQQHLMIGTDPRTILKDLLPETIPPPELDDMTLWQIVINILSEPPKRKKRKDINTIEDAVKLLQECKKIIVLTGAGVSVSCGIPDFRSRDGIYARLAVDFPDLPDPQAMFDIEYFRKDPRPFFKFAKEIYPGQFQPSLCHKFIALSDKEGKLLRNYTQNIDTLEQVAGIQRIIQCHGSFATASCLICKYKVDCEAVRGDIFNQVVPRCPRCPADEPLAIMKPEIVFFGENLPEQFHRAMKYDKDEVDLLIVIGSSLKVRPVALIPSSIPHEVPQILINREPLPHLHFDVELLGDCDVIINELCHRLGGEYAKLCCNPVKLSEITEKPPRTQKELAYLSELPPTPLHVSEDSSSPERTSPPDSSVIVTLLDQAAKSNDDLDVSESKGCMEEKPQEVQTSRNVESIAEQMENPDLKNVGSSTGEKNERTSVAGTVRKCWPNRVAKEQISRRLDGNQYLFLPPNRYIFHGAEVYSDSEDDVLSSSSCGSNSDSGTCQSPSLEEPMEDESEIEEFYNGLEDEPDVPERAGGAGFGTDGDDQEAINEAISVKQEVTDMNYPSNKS
Sequence of human Raf-1 Proto-Oncogene, serine/threonine Kinase (RAF1), RAF1 (gene 5894) (P04049 whole entry, looked up): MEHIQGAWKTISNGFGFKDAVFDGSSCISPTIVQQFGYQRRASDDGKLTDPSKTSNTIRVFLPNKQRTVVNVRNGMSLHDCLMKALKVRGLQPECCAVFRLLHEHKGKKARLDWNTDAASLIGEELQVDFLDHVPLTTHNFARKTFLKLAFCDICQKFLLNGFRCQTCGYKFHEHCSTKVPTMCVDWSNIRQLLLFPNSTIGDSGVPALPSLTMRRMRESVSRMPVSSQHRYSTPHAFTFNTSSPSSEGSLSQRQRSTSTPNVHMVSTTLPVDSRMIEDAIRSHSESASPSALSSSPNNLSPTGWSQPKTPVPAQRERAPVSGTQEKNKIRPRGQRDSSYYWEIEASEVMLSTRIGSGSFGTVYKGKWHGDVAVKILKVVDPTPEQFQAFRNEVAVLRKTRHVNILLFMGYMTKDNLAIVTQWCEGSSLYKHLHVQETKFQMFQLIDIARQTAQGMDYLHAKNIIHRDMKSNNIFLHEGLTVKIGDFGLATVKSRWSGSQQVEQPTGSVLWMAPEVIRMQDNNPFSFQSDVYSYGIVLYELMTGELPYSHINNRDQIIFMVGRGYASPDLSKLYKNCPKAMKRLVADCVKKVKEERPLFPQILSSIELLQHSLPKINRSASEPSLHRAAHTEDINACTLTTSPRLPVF
Sequence of human Phosphatase and Tensin Homolog (PTEN), PTEN (gene 5728) (P60484 whole entry, looked up): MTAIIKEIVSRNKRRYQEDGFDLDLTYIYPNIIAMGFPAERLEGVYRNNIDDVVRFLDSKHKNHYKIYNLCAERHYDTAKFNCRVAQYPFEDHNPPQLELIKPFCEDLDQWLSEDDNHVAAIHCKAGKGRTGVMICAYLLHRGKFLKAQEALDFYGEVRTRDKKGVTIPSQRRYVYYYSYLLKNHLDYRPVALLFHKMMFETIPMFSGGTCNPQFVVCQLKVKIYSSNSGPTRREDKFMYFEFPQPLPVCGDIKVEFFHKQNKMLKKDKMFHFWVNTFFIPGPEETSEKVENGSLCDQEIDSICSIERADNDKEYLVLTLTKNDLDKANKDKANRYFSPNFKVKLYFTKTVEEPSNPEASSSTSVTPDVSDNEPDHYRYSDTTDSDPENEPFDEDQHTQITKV

Turning to `CCOC(=O)CC(SP(=S)(OC)OC)C(=O)OCC` (configuration not stated), the compound was classed as inactive in [1].
As to `CC1COC(Cn2cncn2)(c2ccc(Oc3ccc(Cl)cc3)cc2Cl)O1` (configuration not stated), the call in [2] and in assay [3] was inactive.
With `CCCN(CCC)c1c([N+](=O)[O-])cc(S(N)(=O)=O)cc1[N+](=O)[O-]`, the compound was classed as inactive in assay [1], in assay [4], in assay [5], in assay [6], in [7] and in assay [8]. For the same compound, the outcome in assay [3] was inactive.
As to `COc1ccc(C(c2ccc(OC)cc2)C(Cl)(Cl)Cl)cc1`, the result in assay [5] and in [9] was inactive.
On to `Cc1cc(Cl)ccc1OCC(=O)O`, for which the call in assay [1] was inactive.
The AC50 is the concentration giving half of the maximal activity seen. Consider `CCCCNC(=O)OCC#CI`, for which the result in assay [1], in assay [7], in assay [10], in [11] and in assay [3] was inactive. In [12], the AC50 was 11.9 µM (active) and 10.7 µM (active).
Consider `Oc1ccccc1-c1ccccc1`, for which the outcome in assay [1] was inactive.
Take `CCNc1nc(Cl)nc(NC(C)C)n1`: in assay [8], the outcome was inactive.
With `O=C(Nc1ccccc1)Nc1ccnc(Cl)c1`, the result in [13] was inactive.
As for `CCOP(=S)(OCC)SCn1c(=O)oc2cc(Cl)ccc21`, in assay [7], the compound was classed as inactive.
With `N#Cc1cc(Br)c(O)c(Br)c1`, the compound was called inactive in assay [10], in assay [14] and in assay [2].
With `CN(C)C(=S)SSC(=S)N(C)C`, the call in assay [15] and in assay [11] was inactive. Besides, in assay [12], the AC50 is 6.68 µM (active).
As to `Cc1ccc(-c2c(Cl)nc(C#N)n2S(=O)(=O)N(C)C)cc1`, the result in [16] and in assay [15] was inactive.
`CCCC1COC(Cn2cncn2)(c2ccc(Cl)cc2Cl)O1` (configuration not stated): the result in assay [17] was inactive.
Turning to `Fc1ccc(Oc2ccnc3cc(Cl)cc(Cl)c23)cc1`, the AC50 in assay [13] is 17 µM (active). Besides, the compound was called inactive in assay [11].
With `CCc1nn(C)c(C(=O)NCc2ccc(C(C)(C)C)cc2)c1Cl`, the outcome in assay [10] and in [3] was inactive. Besides, in assay [14], the AC50 was 16.4 µM (active).
